Compound activity from PubChem BioAssay.
The entries come from a sample that favours hits as a whole.
Vaccinia stage: blocks a specific stage of Vaccinia orthopoxvirus infection. AID 1053133. Vaccinia-infected cells, mCherry/Venus stage reporter fluorescence; hits give low values. activity change (mCherry), % (test concentration not listed). actives 0.01% (n = 89,000); in the data active = activity change below about -37%, passing the limit was not always enough; tested in A549 cells
Large screens that a line does not name were inactive.

CO[C@H]1CN(C)C(=O)c2cc(NC(=O)CC(F)(F)F)ccc2OC[C@H](C)N(C(=O)C2CCOCC2)C[C@@H]1C	none
C[C@H](CO)N1C[C@H](C)[C@@H](CN(C)C(=O)c2cnccn2)Oc2ncc(-c3cccc(C#N)c3)cc2C1=O	none
O=C(C1=C[C@H](c2ccccc2)C[C@H](OCc2ccc(CO)cc2)O1)N1CCCC1	none
O=C(C[C@H]1C[C@H]2c3cc(NC(=O)Nc4ccccc4)ccc3O[C@H]2[C@@H](CO)O1)NCc1ccncc1	none
O=C(Nc1ccc2c(c1)[C@@H]1C[C@@H](CC(=O)N3CCc4ccccc4C3)O[C@@H](CO)[C@@H]1O2)Nc1ccccc1F	Vaccinia stage -93
CCCNC(=O)c1cc2c(c(-c3cccc(-c4cccc(F)c4)c3)n1)[C@H](CCO)N([S@@](=O)C(C)(C)C)C2	Vaccinia stage -46
O=C(Nc1ccccc1)N[C@@H]1CC[C@@H](CCn2cc(-c3ccccc3F)nn2)O[C@H]1CO	none
CCCC(=O)Nc1ccc2c(c1)OC[C@H](C)N(C(=O)CC1CC1)C[C@@H](C)[C@@H](OC)CN(C)C2=O	none
CN1[C@H](C(=O)NCC2CC2)[C@@H](CO)[C@@H]2Cn3c(ccc(-c4ccc(F)cc4)c3=O)[C@@H]21	none
COc1ccc2c3c(n(C)c2c1)[C@@H](CO)N(Cc1ccccc1Cl)CC31CCN(C(C)=O)CC1	none
Cc1ccc(S(=O)(=O)Nc2ccc3c(c2)C(=O)N([C@@H](C)CO)C[C@@H](C)[C@@H](CN(C)S(=O)(=O)c2ccc(C)cc2)OCCCC[C@H](C)O3)cc1	none
COc1ccc(NC(=O)N(C)C[C@@H]2OCCCC[C@H](C)Oc3ccc(NS(=O)(=O)c4ccc(OC)cc4)cc3C(=O)N([C@H](C)CO)C[C@H]2C)cc1	none
C[C@H]1CN([C@@H](C)CO)C(=O)c2cccc(NC(=O)NC3CCCCC3)c2O[C@@H]1CN(C)Cc1ccc(C(=O)O)cc1	none
O=C(C1CCCCC1)N1CC2(C1)[C@H](c1ccccc1)[C@@H](CO)N2Cc1ccccc1F	none
CN(C)C(=O)c1ccc(-c2ccc3c(c2)[C@H]2[C@H](CCN2Cc2ccc4c(c2)OCO4)[C@@H](CO)N3)cc1	none
Cc1ccc(S(=O)(=O)N[C@H]2CC[C@@H](CC(=O)NC3CCCCC3)O[C@@H]2CO)cc1	none
CO[C@H]1CN(C)C(=O)c2ccc(NC(=O)c3ccc(F)cc3)cc2OC[C@H](C)N(C(=O)c2ccc(F)cc2)C[C@@H]1C	Vaccinia stage -87
O=C(Nc1ccc(C(F)(F)F)cc1)Nc1ccc2c(c1)[C@H]1C[C@H](CC(=O)N3CCc4ccccc4C3)O[C@@H](CO)[C@H]1O2	none
CN1CCN(C(=O)c2cc3c(c(-c4cccc(Br)c4)n2)[C@H](CCO)N([S@@](=O)C(C)(C)C)C3)CC1	none
COc1ccccc1NC(=O)N[C@H]1C=C[C@H](CC(=O)NCc2ccc(Cl)c(Cl)c2)O[C@@H]1CO	none
COc1ccc2c3c(n(C)c2c1)[C@@H](CO)N(C(=O)Nc1ccc(F)cc1)CC31CCN(C(=O)NC2CCCC2)CC1	none
CO[C@H]1CN(C)C(=O)c2ccc(NC(=O)c3ccccc3)cc2OC[C@H](C)NC[C@@H]1C	none
O=C(C[C@@H]1C=C[C@H](NC(=O)Nc2ccccc2F)[C@H](CO)O1)NCc1ccccc1	none
